Bioassay records deposited in PubChem by Broad Institute.
miR122 inh: miR-122 sensor activation; Huh7 psiCHECK-miR122 Renilla luciferase sensor, 48 h; activation, % at 12.5 µM; hit rate 0.14% among 340,000;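 active means mean activation of 30% or more, with every replicate also reaching 30%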;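 further: higher luciferase signal means stronger suppression of miR-122 activity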
Of the large screens only hits and unclear results are named; the others gave an inactive call. Only a selection was taken, and hits are over-represented in it overall.

Cc1noc(C)c1NC(=O)N(C)C[C@H]1Oc2ncc(C#CCC(C)C)cc2C(=O)N([C@@H](C)CO)C[C@H]1C	none
C[C@H](CO)N1C[C@H](C)[C@@H](CN(C)C(=O)c2ccncc2)Oc2ncc(/C=C/c3ccccc3)cc2C1=O	none
Cc1ccc(S(=O)(=O)NCCC(C)C)cc1[N+](=O)[O-]	none
C[C@@H]1CN([C@@H](C)CO)C(=O)c2cc(-c3ccc(F)cc3)cnc2O[C@@H]1CN(C)C(=O)c1cccnc1	none
CC(C)CC#Cc1cnc2c(c1)C(=O)N([C@@H](C)CO)C[C@H](C)[C@@H](CN(C)C(=O)Nc1cccc(F)c1)O2	none
CCC(=O)N(C)C[C@@H]1Oc2cc(-c3cccnc3)ccc2S(=O)(=O)N([C@@H](C)CO)C[C@@H]1C	none
Cc1ccc(C(=O)OCn2ncc(Cl)c(Cl)c2=O)cc1	miR122 inh 74
CC(C)NC(=O)N(C)C[C@@H]1Oc2ncc(C3=CCCCC3)cc2C(=O)N([C@@H](C)CO)C[C@H]1C	none
C[C@@H]1CN([C@@H](C)CO)C(=O)c2cccc(NC(=O)C3CCCCC3)c2O[C@@H]1CN(C)Cc1ccc(C(=O)Nc2ccccc2N)cc1	none
CCOc1ccc(NC(=S)N(CCCN2CCCC2)Cc2cccn2Cc2ccc(Cl)cc2)cc1	miR122 inh 33
C[C@@H]1CN([C@@H](C)CO)S(=O)(=O)c2ccc(-c3ccc(C(=O)N(C)C)cc3)cc2O[C@H]1CN(C)C	none
CO[C@H]1CN(C)C(=O)c2cc(NC(=O)C3CCOCC3)ccc2OC[C@@H](C)N(C)C[C@@H]1C	none
COC1=CC(=O)C=C(OC)C1=O	miR122 inh 57
O=[N+]([O-])c1ccc(N/N=C/c2ccc[nH]2)cc1	miR122 inh 45
C[C@@H]1CN([C@H](C)CO)C(=O)Cc2cc(NC(=O)Nc3ccc4c(c3)OCO4)ccc2O[C@@H]1CN(C)C(=O)Nc1cccc2ccccc12	none
COc1ccc(NC(=O)Nc2ccc3c(c2)OC[C@@H](C)NC[C@H](C)[C@@H](OC)CN(C)C3=O)cc1	none
C[C@@H]1CN([C@@H](C)CO)C(=O)c2cc(C#Cc3ccc(F)cc3)cnc2O[C@@H]1CN(C)CC1CCOCC1	none
CN1C(=O)c2cc(NC(=O)c3ccc(C(F)(F)F)cc3)ccc2OC[C@@H]2O[C@H](CC(=O)NC3Cc4ccccc4C3)CC[C@H]21	miR122 inh 37
C[C@@H]1CN([C@@H](C)CO)S(=O)(=O)c2ccc(Br)cc2O[C@H]1CN(C)C(=O)c1ccc2c(c1)OCO2	none
C[C@H](CO)N1C[C@H](C)[C@@H](CN(C)C(=O)Nc2cccc(F)c2)Oc2cc(/C=C/c3ccccc3)ccc2S1(=O)=O	none
COc1cccc(NC(=O)N(C)C[C@@H]2Oc3ncc(C#Cc4cccnc4)cc3C(=O)N([C@H](C)CO)C[C@@H]2C)c1	none
C[C@@H]1CN([C@@H](C)CO)S(=O)(=O)c2ccc(-c3cncnc3)cc2O[C@@H]1CN(C)C(=O)Cc1ccncc1	none
C[C@H](CO)N1C[C@H](C)[C@@H](CN(C)C)Oc2cc(C#C[C@@H](C)O)ccc2S1(=O)=O	none
C[C@H](CO)N1C[C@H](C)[C@@H](CN(C)C(=O)Nc2ccc(F)cc2)Oc2ncc(-c3cccnc3)cc2C1=O	none
C[C@@H]1CN([C@@H](C)CO)C(=O)c2cc(C3=CCCCC3)cnc2O[C@@H]1CN(C)Cc1cccc(F)c1	none
C[C@H](CO)N1C[C@H](C)[C@@H](CN(C)C(=O)NC2CCCCC2)Oc2ncc(-c3ccccc3F)cc2C1=O	none
COCC(=O)Nc1ccc2c(c1)C(=O)N(C)C[C@@H](OC)[C@@H](C)CN(C(=O)COC)[C@H](C)CO2	none
C[C@@H]1CN([C@H](C)CO)C(=O)c2cc(C3=CCCC3)cnc2O[C@@H]1CN(C)C(=O)C1CCCCC1	none
C[C@H](O)C#Cc1cnc2c(c1)C(=O)N([C@H](C)CO)C[C@H](C)[C@H](CN(C)Cc1cncnc1)O2	none
C[C@H](CO)N1C[C@H](C)[C@H](CN(C)Cc2ccncc2)Oc2ncc(-c3cccc(F)c3)cc2C1=O	none
C[C@H](CO)N1C[C@H](C)[C@@H](CN(C)C(=O)C2CCCCC2)Oc2ncc(C#CCc3ccccc3)cc2C1=O	none
CCCC#Cc1ccc2c(c1)O[C@H](CN(C)C(=O)NCCC)[C@H](C)CN([C@@H](C)CO)S2(=O)=O	none
Cc1noc(C)c1NC(=O)N(C)C[C@@H]1Oc2ncc(C#CC3CCCCC3)cc2C(=O)N([C@@H](C)CO)C[C@H]1C	none
C/C=C/c1cnc2c(c1)C(=O)N([C@H](C)CO)C[C@H](C)[C@@H](CN(C)C(=O)Cc1cccnc1)O2	none
C[C@H](CO)N1C[C@H](C)[C@@H](CN(C)CC2CCOCC2)Oc2ncc(-c3ccc(F)cc3)cc2C1=O	none
C[C@H]1CN([C@@H](C)CO)C(=O)c2cccc(NC(=O)c3ccncc3)c2O[C@@H]1CN(C)Cc1ccc(C(F)(F)F)cc1	none
COc1cc(-c2nnc3sc(C4CCCCC4)nn23)cc(OC)c1OC	miR122 inh 32.1
